# Screening results from PubChem.
# Cycloheximide cs – Cycloheximide Counterscreen for Small Molecule Inhibitors of Shiga Toxin; hit rate 12% among 300,000; cell reporter, cycloheximide protein synthesis inhibition counterscreen; max response, %; AID 2314, 2010; in the data active = max response mostly above about 13%, no sharp cut-off; inactive = mostly below about 14%; also: read at 38.3 µM for the half of the compounds with a filed dose; 0% is about no effect
# Pf growth 48h – Primary qHTS for delayed death inhibitors of the malarial parasite plastid, 48 hour incubation. hit rate 5.9% among 310,000. AID 504832, 2011. P. falciparum luciferase growth in erythrocytes, 48 h. Potency, µM (doses to about 28.7 µM), without a hit: at the highest dose activity change, negative = inhibition, usual class: inhibitors; also: potency is read from the fitted curve at half-maximal effect; % is scaled to controls: 0 for no effect and ±100 for the full control effect
#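 Read-out is firefly luciferase luminescence from an integrated reporter in P. falciparum, so falling signal marks reduced parasite growth. Infected erythrocytes were at 2% hematocrit and 0.1% parasitemia (final) in Albumax-supplemented RPMI 1640.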
# HCMV antiviral – qHTS Assay for inhibitors of the human cytomegalovirus (HCMV) | HFF cells, HCMV-luciferase reporter, 72 h; stronger effect = lower value | AID 1259415, 2018 | activity change, negative = inhibition, % at 57.5 µM | hit rate 4.5% among 410,000; in the data active = activity change below about -60%; inconclusive = no clear call, values can overlap the other calls; inactive = above about -39%; also: % is scaled to controls: 0 for no effect and ±100 for the full control effect
#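 Compounds were evaluated in HFFs infected with an HCMV luciferase reporter virus (MOI 1 PFU/cell). Luciferase in lysates collected 72 h post infection served as the replication measure.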
# HCV inhibitor – qHTS Assay for Inhibitors of Hepatitis C Virus (HCV) | Huh7.5.1 HCVcc-Cre infection, luciferase reporter, 44 h | Potency, µM (doses to about 41.8 µM), for inactives: at the top dose activity change, negative = inhibition, most hits filed as inhibitors | hit rate 3.4% among 340,000; also: potency is read from the fitted curve at half-maximal effect; % is scaled to controls: 0 for no effect and ±100 for the full control effect
#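 Antiviral activity was scored by luciferase reporter output from cells infected with HCVcc-Cre (~0.5 moi) in presence of compound, 44 h infection period, cells seeded 1,000/well 4 h prior.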
# Shiga inhibitor – A qHTS for Small Molecule Inhibitors of Shiga Toxin. hit rate 9.2% among 290,000. Vero cells, Shiga toxin protein synthesis inhibition reporter. AID 2315, 2010. inhibition, % at 38.7 µM; in the data active = inhibition mostly above about 28%, no sharp cut-off; inactive = mostly below about 43%; also: 0% is about no effect
# Pf growth 96h – Primary qHTS for delayed death inhibitors of the malarial parasite plastid, 96 hour incubation | Potency, µM (highest dose often 28.7 µM), inactives show at the highest dose activity change, negative = inhibition, actives largely listed as inhibitors | hit rate 6.9% among 320,000 | P. falciparum luciferase reporter growth, 96 h; also: potency is read from the fitted curve at half-maximal effect; % is scaled to controls: 0 for no effect and ±100 for the full control effect
#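 Erythrocytes infected with luciferase-expressing P. falciparum were dispensed at 2% hematocrit and 0.05% parasitemia (final), then incubated with compounds 96 hours at 37 C in 5% CO2. Luminescence after detection reagent addition reported growth.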
# An asterisk follows results filed as active; ? = inconclusive; . = no result given; [ ] = dose if it differs, or a comment. Rows were chosen to be rich in hits. Some 21% of all compounds tested hit in one or more screens of this group. Unless noted, calls follow the shape of the dose curve; as a rule, active = well fitted inhibition curve with a large enough effect; inconclusive = small, poorly fitted or top-dose-only effect, or another doubt; inactive = no such curve, though single readings can be large or run the other way.
SMILES,Cycloheximide cs,Pf growth 48h,HCMV antiviral,HCV inhibitor,Shiga inhibitor,Pf growth 96h
Cc1nnc(SCC(=O)Nc2ccc(-c3nc4ccccc4s3)cc2)s1,65*,99%,58,1%,38*,?
Nc1nonc1-n1nnc(C(=O)N/N=C/c2cccc(Cl)c2Cl)c1CN1CCCC1,-2,2%,-61*,?,-5,11%
O=C1c2ccccc2C(=O)N1CCc1nc(-c2ccccn2)no1,28*,99%,16,25%,58*,.
Nc1cc2cccnc2cc1Cl,.,.,32,0%,.,.
CCn1c(CC(=O)Nc2ccccc2C)nnc1SCC(=O)NC1CCCC1,21*,?,?,18%,19,28%
O=C(NC1CCCC1)c1cccc(S(=O)(=O)N2CCOCC2)c1,.,-22%,-103*,-1%,.,?
CCc1ccc(NC(=O)Cn2c(=O)n(Cc3ccco3)c(=O)c3oc4ccccc4c32)cc1,.,.,-2,.,.,.
Cc1cc(C)n(C2CCCCC2OC(=O)c2ccccc2F)n1 (stereo not drawn),-2,9%,-5,7%,-3,0%
CC(C)(C)Nc1nc(-c2ccc3c(c2)CCN3C(=O)C2CC2)cs1,43*,1%,99,?,98*,6%
COc1ccc(NC(=O)c2ccccc2Sc2ccc(NC(C)=O)nc2)cc1,3,330%,-39,3%,-11,32%
Cn1ncc([N+](=O)[O-])c1C(=O)n1nnc2ccccc21,-2,22%,41,1%,14,?
CC(=O)c1ccc(OCc2cc(C(=O)N(C)CC3COc4ccccc4O3)no2)cc1 (stereo not drawn),.,.,9,.,.,.
CCOC(=O)c1[nH]c(C)c(C(=O)NCCC2=CCCCC2)c1C,13,85%,1,-18%,36,5.2µM*
Cc1noc(NS(=O)(=O)c2ccc(N/C=C\C(=O)c3cccs3)cc2)c1C,43*,11%,-6,-1%,94*,-14%
COc1cc(C2C(C#N)=C(N)Oc3c2ccc2ccccc32)ccc1OCC(=O)Nc1ccccc1C (stereo not drawn),-1,10µM*,10,8.9µM*,-2,?
Cc1n[nH]c(C)c1S(=O)(=O)N1CCCC(C(=O)Nc2nccs2)C1 (stereo not drawn),-4,.,-98*,-12%,-11,?
O=C(CN1C(=O)CCn2nc(-c3ccccc3)cc21)NCc1ccc(F)cc1,.,.,0,.,.,.
O=C(NCCCc1ccccc1)c1cccs1,34*,27%,-10,10%,55*,39%
CCc1ccccc1NC(=O)Cn1c(=O)n(Cc2ccc3c(c2)OCO3)c(=O)c2ccc(C(=O)NC3CCCCC3)cc21,.,.,32,.,.,.
COC(=O)c1ccc2c(=O)n(CC3CCCO3)c(SCC(=O)Nc3ccccc3Cl)nc2c1 (stereo not drawn),-4,.,20,-3%,-11,10µM*
COc1ccc(-n2cccc2C=O)cc1,-1,18%,12,3%,19,-14%
CCOC(=O)C(C)On1c(-c2cccc(Cl)c2)nc2ccc([N+](=O)[O-])cc21 (stereo not drawn),46*,?,10,?,102*,.
CN(CC(=O)Nc1ccc(Cl)c(C(F)(F)F)c1)C(=O)c1cc(-c2ccncc2)nc2ccccc12,.,13µM*,-33,?,.,?
COc1cc(-c2nn3c(COc4ccccc4)nnc3s2)cc(OC)c1OC,-3,-20%,41,?,40,.
CCc1cccc(NC(=O)NC2CCCCC2)c1,23*,26%,79,-1%,44,.
SMILES,Cycloheximide cs,Pf growth 48h,HCMV antiviral,HCV inhibitor,Shiga inhibitor,Pf growth 96h
Cc1cc(NC(=O)CSc2ccccn2)no1,11,12%,-15,20%,-4,48%
O=C(NC(=S)N1CCc2ccccc21)c1ccccc1Br,25*,10%,54,7%,96*,?
Cc1nc2c(-c3ccccc3)c(C)nn2c(C)c1CCC(=O)NCc1ccccc1Cl,.,.,7,.,.,.
COC(=O)c1ccc(NC(=O)Cc2ccc(C)cc2)cc1,9,.,2,6%,26,42%
COc1ccccc1CN(Cc1nc2ccccc2c(=O)[nH]1)C(=O)Nc1cccc(C)c1,19*,.,-25,-27%,44*,9.3µM*
COc1ccc(NC(=O)n2ncc3c(C)cccc32)cc1,59*,114%,148,-28%,128*,24%
CCOc1ccccc1NC(=O)Nc1ccc(CC#N)cc1,17*,7%,-18,?,28,15%
O=C(CNC(=O)c1cccs1)OCc1ccc(Br)cc1,-1,24%,16,5%,15,-5%
CN(CC(=O)NCCc1ccc(S(N)(=O)=O)cc1)S(=O)(=O)c1ccc(Br)s1,-2,-8%,-22,25%,15,15%
O=C(Nc1ccccc1C(F)(F)F)N1CCOc2ccc(Cl)cc21,.,.,-18,.,.,.
COc1ncnc2c1ncn2CCCNCc1ccc2c(c1)OCO2,.,.,7,.,.,.
C=CCn1c(C)cc(C(=O)COc2ccc(N(C)S(=O)(=O)c3ccc(NC(C)=O)cc3)cc2)c1C,.,.,-21,8.9µM*,.,.
COCCNC(=S)NNC(=O)c1ccco1,2,.,10,14%,-6,-34%
Cc1cc(/C=C(\C#N)C(=O)N2CCCCC2)cc(C)c1O,17,-18%,-15,-23%,51*,-17%
COc1ccc(C)cc1NC(=O)c1ccc(NS(=O)(=O)c2cccs2)cc1,-4,?,-35,?,-7,?
Cc1ccc2nc(SCC(=O)NC(=O)NCc3ccco3)[nH]c2c1,13*,?,29,12%,13,.
COCCCn1c(=O)/c(=C\c2ccccc2OC(C)C)s/c1=C(/C#N)C(=O)Nc1ccc(C(=O)O)cc1,7,1.9µM*,0,3%,14,1.5µM*
COc1ccc(-c2noc(CCC(=O)NC3CCCCCC3)n2)cc1,18,-9%,-22,-26%,13,?
CCOC(=O)c1c(C)[nH]c(CCC(=O)NCc2cc(OC)c(OC)c(OC)c2)c1C,.,.,63,.,.,.
Cc1cccc(CCNc2ncnc3onc(-c4ccc(Cl)cc4)c23)c1,.,.,-36,.,.,.
